Source: PubChem BioAssay
“And” between values parts separate entries of the source, which are not always exact repeats. Identical values can stand only once. The source made the active and inactive calls.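 The calls were made as follows, unless noted: active = thallium flux through the channel raised or lowered by more than 3 SD from vehicle-only wells, actives on both sides; inactive = the rest.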

Columns and labels:
[1] = Wnt pathway potentiators raising nuclear beta-catenin – imaging, WNT3A-conditioned medium, mouse C2C12, NPC library, primary screen (AID 1117326; in the data active = nuclear beta-catenin stimulation mostly above about 4.2%, no sharp cut-off; inactive = mostly below about 10%); conditions: stronger effect = higher value
[2] = stimulators of insulin release from INS-1E, primary screen, cell-based, 5 mM glucose, NPC library (AID 1117329;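 active = compound raises insulin release from rat beta cells at 5 mM glucose, no numeric limit stated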); conditions: rat INS-1E insulin secretion, at 10 µM, stronger effect = higher value
[3] = growth inhibition of GSK3B-pretreated HCT116 cells – cell-based, CellTiter-Glo, 0.2 to 20 µM (AID 1117336;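 active = compounds lowering colon cancer cell viability after pretreatment blocking the GSK3B kinase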); conditions: HCT116 viability after GSK3B inhibitor, at 20 µM, stronger effect = higher value
[4] = inhibition of endothelial tube formation, primary screen, imaging, VEGF stimulated, CD31 staining, tube area, NPC library (AID 1117340;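 active = compound that reduces growth-factor-driven endothelial tube area in a mixed cell culture, no cutoff stated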); conditions: VEGF-stimulated ADSC/ECFC co-culture, at 10 µM, stronger effect = higher value
[5] = GLP1 release stimulators, primary, NCI-H716, NPC library (AID 1117341;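 active = compound raises GLP1 secretion from the human gut endocrine cells, with no numeric limit stated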); conditions: NCI-H716 cells, at 10 µM, stronger effect = higher value
[6] = HCT116 colon cancer cell growth inhibition, primary screen, CellTiter-Glo luminescence, NPC library (AID 1117342;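 active = compounds that lower survival of HCT116 colon cancer cells in the luminescence readout, no numeric limit stated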); conditions: at 20 µM (top of the series)
[7] = reduced SW480 viability measured with CellTiter-Glo, NPC library, primary (AID 1117343;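 active = compounds that lower viability of the colon cancer cells in the luminescence readout, with no numeric limit stated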); conditions: CellTiter-Glo luminescence; at 20 µM (top of the series)
[8] = NPC library primary testing for decreased DLD-1 cell viability via CellTiter-Glo (AID 1117346;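 active = compounds that lower survival of DLD-1 colon cancer cells in the luminescence readout, no cutoff given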); conditions: DLD-1 viability, CellTiter-Glo luminescence; at 20 µM (top of the series)
[9] = biological target: 6-phosphogluconate dehydrogenase, decarboxylating (Homo sapiens) (UniProt P52209); test: inhibition of human phosphogluconate dehydrogenase – biochemical, recombinant enzyme, NADPH absorbance, primary screen (AID 1159550;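 active = at least 20% inhibition of 6-phosphogluconate dehydrogenase activity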); conditions: recombinant 6PGD, NADPH absorbance 341 nm; at 10 µM; stronger effect = higher value
6-phosphogluconate dehydrogenase, decarboxylating (Homo sapiens), sequence (P52209 whole entry, looked up): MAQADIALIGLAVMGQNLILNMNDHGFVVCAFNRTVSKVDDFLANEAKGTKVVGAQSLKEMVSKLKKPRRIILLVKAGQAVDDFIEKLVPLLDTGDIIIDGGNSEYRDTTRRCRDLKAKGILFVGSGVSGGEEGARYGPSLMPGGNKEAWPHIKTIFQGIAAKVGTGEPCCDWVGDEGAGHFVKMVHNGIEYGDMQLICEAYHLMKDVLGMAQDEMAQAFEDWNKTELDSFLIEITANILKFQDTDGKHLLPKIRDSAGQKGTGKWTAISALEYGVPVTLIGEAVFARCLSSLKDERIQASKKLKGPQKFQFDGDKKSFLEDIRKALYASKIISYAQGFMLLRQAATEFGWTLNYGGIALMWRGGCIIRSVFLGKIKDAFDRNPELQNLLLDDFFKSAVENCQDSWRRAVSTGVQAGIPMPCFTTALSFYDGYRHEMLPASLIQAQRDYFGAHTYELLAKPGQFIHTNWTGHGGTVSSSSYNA

[10] = modulation of C. elegans fzo-1 (AID 1259413; call rule not given here;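 also: fzo-1 mutant C. elegans worms in liquid wells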); conditions: C. elegans fzo-1 modulator screen, mean read-out; stronger effect = higher value
[11] = EMT-state selective cytotoxicity in co-culture – imaging, PC-3E GFP, TEM4-18 mCherry, primary screen (AID 1345086;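 active = compounds killing one labelled cell type while sparing the other, by normalised counts and ratio limits, not self-fluorescent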;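 as to all read-outs here: cells exposed to compound for 72 h before imaging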;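 as to red/green cell ratio (normalised): normalised mesenchymal count divided by normalised epithelial count so high means epithelial killing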); conditions: PC-3E GFP / TEM4-18 mCherry co-culture, imaging cell counts, at 1 µM; for red/green cell ratio (normalised): actives lie on both sides, counts scaled to control wells, 1 = unselective
[12] = MELAS cybrid and Rieske KO viability enhancers – cell-based, MELAS cybrids, Rieske KO mouse fibroblasts, CellTiter-Glo, primary screen (AID 1508586;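 active = mean z-score across replicates of 1.96 or higher in either the MELAS or the Rieske mutant cell line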;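 also: z relative to plate mean and SD of compound and empty wells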); conditions: low glucose
[13] = biological target: NAD(+) hydrolase SARM1 (Homo sapiens) (UniProt Q6SZW1); test: blocking NAD cleavage by SARM1 SAM-TIR – cell lysate, NAD-Glo luminescence (AID 1508614;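 active = compound whose remaining NAD level is above about 45 nM, limit read from the data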;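 also: higher remaining NAD means stronger inhibition of SARM1 NADase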); conditions: SAM-TIR HEK293T lysate NADase, at 1 µM, stronger effect = higher value
NAD(+) hydrolase SARM1 (Homo sapiens), sequence (Q6SZW1 whole entry, looked up, the tested form may be a part): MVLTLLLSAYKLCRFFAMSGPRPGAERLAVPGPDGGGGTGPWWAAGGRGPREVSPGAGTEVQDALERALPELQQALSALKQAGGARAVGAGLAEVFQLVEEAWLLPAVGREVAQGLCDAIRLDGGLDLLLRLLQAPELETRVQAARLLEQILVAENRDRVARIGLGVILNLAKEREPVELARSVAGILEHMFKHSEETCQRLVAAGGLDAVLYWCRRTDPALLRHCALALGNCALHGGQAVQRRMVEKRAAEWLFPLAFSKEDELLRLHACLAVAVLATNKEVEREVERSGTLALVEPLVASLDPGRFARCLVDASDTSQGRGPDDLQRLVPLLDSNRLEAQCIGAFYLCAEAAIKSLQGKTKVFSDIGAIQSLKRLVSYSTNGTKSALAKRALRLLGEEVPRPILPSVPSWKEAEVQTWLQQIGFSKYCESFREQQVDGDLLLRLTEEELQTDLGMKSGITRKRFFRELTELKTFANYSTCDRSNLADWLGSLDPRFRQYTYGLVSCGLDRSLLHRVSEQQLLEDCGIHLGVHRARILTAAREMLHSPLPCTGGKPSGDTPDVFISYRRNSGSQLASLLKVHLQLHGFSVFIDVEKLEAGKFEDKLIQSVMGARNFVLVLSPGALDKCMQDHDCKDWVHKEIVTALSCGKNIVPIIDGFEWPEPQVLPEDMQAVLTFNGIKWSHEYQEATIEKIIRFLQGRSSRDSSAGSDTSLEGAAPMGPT

[14] = biological target: Mitogen-activated protein kinase 7 (Homo sapiens) (UniProt Q13164); test: Gal4-ERK5 driven luciferase induction – cell-based, HTS, primary screen (AID 1508626;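 active = luciferase signal above three times the same-plate solvent-only control wells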;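 also: luciferase driven by Gal4-ERK5 fusion binding five Gal4 sites before minimal TATA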); conditions: HeLa Gal4-ERK5 transactivation, 18 h, at 5 µM, stronger effect = higher value
Mitogen-activated protein kinase 7 (Homo sapiens), sequence (Q13164 whole entry, looked up, the tested form may be a part): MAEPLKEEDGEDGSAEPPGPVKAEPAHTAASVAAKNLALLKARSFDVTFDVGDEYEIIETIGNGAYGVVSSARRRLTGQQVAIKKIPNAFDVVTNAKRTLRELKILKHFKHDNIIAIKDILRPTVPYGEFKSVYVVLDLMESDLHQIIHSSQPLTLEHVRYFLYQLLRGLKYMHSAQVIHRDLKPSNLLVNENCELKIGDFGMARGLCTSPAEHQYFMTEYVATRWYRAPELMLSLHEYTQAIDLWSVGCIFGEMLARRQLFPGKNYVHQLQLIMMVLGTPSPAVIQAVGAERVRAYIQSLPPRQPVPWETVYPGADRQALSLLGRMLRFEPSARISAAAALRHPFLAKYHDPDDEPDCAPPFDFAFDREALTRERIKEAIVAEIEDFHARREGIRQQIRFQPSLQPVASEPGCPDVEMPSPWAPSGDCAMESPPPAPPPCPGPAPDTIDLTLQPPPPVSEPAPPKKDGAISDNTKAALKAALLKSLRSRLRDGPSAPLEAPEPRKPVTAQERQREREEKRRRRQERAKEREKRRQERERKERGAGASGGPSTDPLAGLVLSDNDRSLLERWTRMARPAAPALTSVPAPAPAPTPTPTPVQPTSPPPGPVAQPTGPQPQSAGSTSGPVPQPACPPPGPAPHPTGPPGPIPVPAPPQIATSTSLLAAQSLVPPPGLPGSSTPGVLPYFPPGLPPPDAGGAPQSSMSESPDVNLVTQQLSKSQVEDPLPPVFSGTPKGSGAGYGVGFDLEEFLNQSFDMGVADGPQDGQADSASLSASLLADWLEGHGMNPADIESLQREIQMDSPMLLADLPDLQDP

F380Y = test: BK channel mutant inhibitors and activators – cell-based, U2OS BacMam, thallium flux, beta subunits, selectivity assay, profiling panel (AID 1259406); conditions: U2OS BacMam BK variants, at 30 µM;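 also: initial slope of Thallos dye fluorescence rise after thallium is added; log ratio against the mean of 0.3% DMSO vehicle wells on the same plate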
F380Y/beta1 = test: as above; conditions: U2OS BacMam BK variants, at 30 µM
F380Y/beta2Delta = test: as above; conditions: U2OS BacMam BK variants, at 30 µM
[15] = viability loss with induced miR-34 in A549 – imaging, A549 dox-inducible miR-34, nuclei and caspase counts, primary screen (AID 1347080;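 active = compounds whose cell count with miR-34 switched on is under 0.7 times the count with it off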); conditions: A549 miR-34 inducible, Hoechst nuclei count, 48 h
[16] = measured here: epithelial PC-3E GFP cell survival
[17] = measured here: mesenchymal TEM4-18 mCherry cell survival
[18] = MELAS cybrid survival, CellTiter-Glo 48 h, stronger effect = higher value
[19] = Rieske KO mouse fibroblast survival, CellTiter-Glo 72 h

For `CCc1cc(C(N)=S)ccn1`, the nuclear beta-catenin stimulation ([1]; at 10 µM) was 0.1% (inactive), the nuclear beta-catenin stimulation ([1]; stimulation, at 2 µM) was 0.5% and the insulin secretion stimulation [2] was 1% (inactive). The viability decrease [3] was -19.3% (inactive), the tube area decrease [4] was 2.7% (inactive) and the GLP1 secretion stimulation [5] was -4% (inactive). For the same molecule, the inhibition of viability [6] was -7.9% (inactive), the viability decrease (inhibition) [7] was 6.3% (inactive) and the viability decrease (inhibition) [8] was -11% (inactive). For the same molecule, the inhibition [9] was 11% (inactive), the mean signal [10] was 267 (inactive) and the red/green cell ratio (normalised) [11] was 0.96 (inactive). For the same molecule, the normalised cell number [11, 16] was 1.01, the normalised cell number [11, 17] was 0.97 and the z-score [12, 18] was 0.0369 (inactive) and 0.0584 (inactive). For the same molecule, the z-score [12, 19] was 0.0377 and 0.257, the remaining NAD [13] was 10 nM (inactive) and the luciferase signal [14] was 40 AU (inactive). For the same molecule, the log fold change Tl+ flux (F380Y) was 0.0115 (inactive), the log fold change Tl+ flux (F380Y/beta1) was 0.0016 (inactive) and the log fold change Tl+ flux (F380Y/beta2Delta) was -0.0262 (inactive).
With `Oc1c(Cl)cc(Cl)c2cccnc12` the nuclear beta-catenin stimulation ([1]; at 10 µM) was 25.3% (inactive), the nuclear beta-catenin stimulation ([1]; stimulation, at 2 µM) was 10.8% and the insulin secretion stimulation [2] was -1.7% (inactive). The viability decrease [3] was 90.7% (active), the tube area decrease [4] was 102% (active) and the GLP1 secretion stimulation [5] was 5.7% (inactive). For the same molecule, the inhibition of viability [6] was 91.3% (active), the viability decrease (inhibition) [7] was 111% (active) and the viability decrease (inhibition) [8] was 90% (active). For the same molecule, the inhibition [9] was 13% (inactive), the mean signal [10] was 244 (inactive) and the red/green cell ratio (normalised) [11] was 0.97 (inactive). The normalised cell number [11, 16] was 1.04, the normalised cell number [11, 17] was 1.01 and the fold change ([15]; stronger effect = lower value, cell number ratio, induced over uninduced) was 1.3 (inactive) and 0.99 (inactive) and 0.933 (inactive). The fold change ([15]; measured here: relative caspase fold change +Dox/-Dox) was 0.88 and 1.1 and 1.4, the cell count ([15]; measured here: total cells with miR-34 induction, stronger effect = lower value) was 4540 and 5720 and 5380 and the cell count ([15]; measured here: total cells without miR-34 induction) was 3500 and 5780 and 5770. The z-score [12, 18] was -0.426 (inactive) and -0.351 (inactive), the z-score [12, 19] was 0.846 and 0.186 and the remaining NAD [13] was 10 nM (inactive). The luciferase signal [14] was 48 AU (inactive), the log fold change Tl+ flux (F380Y) was 0.177 (active) and the log fold change Tl+ flux (F380Y/beta1) was 0.135 (active). The log fold change Tl+ flux (F380Y/beta2Delta) was 0.437 (active).
In the case of `CCCc1nc2c(C)cc(-c3nc4ccccc4n3C)cc2n1Cc1ccc(-c2ccccc2C(=O)O)cc1`, the nuclear beta-catenin stimulation ([1]; at 10 µM) was 3.7% (inactive), the nuclear beta-catenin stimulation ([1]; stimulation, at 2 µM) was 1.8% and the insulin secretion stimulation [2] was -0.5% (inactive). The viability decrease [3] was -22.6% (inactive), the tube area decrease [4] was 8% (inactive) and the GLP1 secretion stimulation [5] was 1.1% (inactive). For the same molecule, the inhibition of viability [6] was 42% (inactive), the viability decrease (inhibition) [7] was 94.1% (active) and the viability decrease (inhibition) [8] was 36.3% (inactive). The inhibition [9] was 2.16% (inactive), the mean signal [10] was 236 (inactive) and the red/green cell ratio (normalised) [11] was 0.63 (inactive). The normalised cell number [11, 16] was 1.26, the normalised cell number [11, 17] was 0.8 and the z-score [12, 18] was -0.258 (inactive) and 0.956 (inactive) and -0.424 (inactive). For the same molecule, the z-score [12, 19] was 0.516 and 0.961 and -0.332, the remaining NAD [13] was 10 nM (inactive) and the luciferase signal [14] was 96 AU (inactive). For the same molecule, the log fold change Tl+ flux (F380Y) was -0.0745 (inactive), the log fold change Tl+ flux (F380Y/beta1) was 0.00163 (inactive) and the log fold change Tl+ flux (F380Y/beta2Delta) was 0.025 (inactive).
